Experimental data as given in PubChem BioAssay (NCI).
The panel holds about 79,000 compounds, 15% with a hit somewhere; the sample as a whole holds those more often. A number with no mark means an inactive call. The source made the active and inactive calls. No stated cut-off is given here; in the data, active means growth inhibition above about 70%; inactive means the rest.

Columns and labels:
[1] = NCI Yeast Anticancer Drug Screen. Data for the rad50 strain (AID 155);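 further: 0% = growth of vehicle-only cultures of the same strain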; conditions: S. cerevisiae rad50 strain growth inhibition, hits give high values
Method in brief: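 Readout: growth inhibition relative to vehicle-treated cultures. Compound exposure was carried out in a genetically defined yeast strain deficient in DNA damage repair.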

[2] = NCI Yeast Anticancer Drug Screen. Data for the mec2-1 strain (AID 157); conditions: S. cerevisiae mec2-1 strain, hits give high values
Method in brief: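 Yeast mec2-1 mutant treated with compound. Readout: growth inhibition vs vehicle controls.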

[3] = NCI Yeast Anticancer Drug Screen. Data for the sgs1 mgt1 strain (AID 161);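 further: 0% = growth of cultures given vehicle only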; conditions: S. cerevisiae sgs1 mgt1 strain, hits give high values
Method in brief: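 Test agents were incubated with a DNA-repair-mutant yeast strain. Growth was then read and compared against vehicle-treated controls.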

[4] = NCI Yeast Anticancer Drug Screen. Data for the cln2 rad14 strain (AID 165);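 further: 0% = growth equal to vehicle treated cultures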; conditions: S. cerevisiae cln2 rad14 strain, hits give high values
Method in brief: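 cln2 rad14 yeast strain; compound exposure; growth inhibition read vs vehicle controls.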

[5] = NCI Yeast Anticancer Drug Screen. Data for the bub3 strain (AID 167); conditions: S. cerevisiae bub3 mutant strain, hits give high values
Method in brief: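 Readout: yeast growth inhibition, expressed relative to vehicle-only wells. The test organism is a mutant strain from a panel with lesions in DNA repair or checkpoint genes.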

[6] = NCI Yeast Anticancer Drug Screen. Data for the mlh1 rad18 strain (AID 175); conditions: S. cerevisiae mlh1 rad18 strain growth inhibition, hits give high values
Method in brief: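 Yeast w/ defined DNA-repair lesions; compound exposure; growth vs vehicle controls → % inhibition.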

[7] = at 5.0 µM (retest, dose inferred, filed as 0.5)
[8] = at 50.0 µM (retest, dose inferred, filed as 5.0)

SMILES | growth inhibition [1, 7] | growth inhibition [1, 8] | growth inhibition ([1]; at 50.0 µM) | growth inhibition [2, 7] | growth inhibition [2, 8] | growth inhibition ([2]; at 50.0 µM) | growth inhibition [3, 7] | growth inhibition [3, 8] | growth inhibition ([3]; at 50.0 µM) | growth inhibition [4, 7] | growth inhibition [4, 8] | growth inhibition ([4]; at 50.0 µM) | growth inhibition [5, 7] | growth inhibition [5, 8] | growth inhibition ([5]; at 50.0 µM) | growth inhibition [6, 7] | growth inhibition [6, 8] | growth inhibition ([6]; at 50.0 µM)
C=[CH][Sn]([CH]=C)([S]c1cccc2cccnc12)[S]c1cccc2cccnc12 | 12% | 99% (active) | 92% (active) | 16% | 100% (active) | 91.5% (active) | 27% | 99% (active) | 92.3% (active) | 16% | 99% (active) | 75.5% (active) | 19% | 94% (active) | 83.7% (active) | 18% | 99% (active) | 91.8% (active)
CC/C=C\C/C=C\C/C=C\CCCCCCCC(=O)OCC(O)CO (stereo not given) | 0% | 4% | 22.9% | 0% | 37% | 88.1% (active) | 0% | 48% | 86.8% (active) | 1% | 10% | 42.9% | -2% | 83% (active) | 53.4% | 2% | 24% | 52.5%
O=C(CC(=O)c1ccccc1)CC(=O)c1ccccc1 | 31% | 81% (active) | 87.7% (active) | 24% | 85% (active) | 68.5% | 38% | 85% (active) | 74.7% (active) | 31% | 55% | 65.9% | 44% | 95% (active) | 88.7% (active) | 38% | 95% (active) | 84% (active)
OCC1(O)OCC(O)C(O)C1O (stereo not given) | -3% | 72% (active) | 74.7% (active) | -2% | 68% | 80% (active) | 0% | 60% | 72.7% (active) | 7% | 29% | 58.8% | 1% | 69% | 72.1% (active) | -1% | 81% (active) | 79.5% (active)
Cc1cc(C)nc(/C=C/c2ccccc2)c1 | -1% | -10% | 98.5% (active) | 1% | 7% | 96.6% (active) | -9% | 22% | 98.6% (active) | -1% | 16% | 94.1% (active) | 18% | 29% | 97.1% (active) | 10% | 18% | 97.8% (active)
Cc1ccc2cccc(N)c2c1 | 1% | 2% | -12.4% | 3% | 9% | -2.2% | 2% | 4% | -21.8% | 1% | -9% | 46.4% | 8% | 12% | -5.15% | 2% | 8% | 44.9%
COc1ccc(-c2cc(C(=O)O)c3cccc(C(F)(F)F)c3n2)cc1 | 15% | 85% (active) | 67.9% | 4% | 83% (active) | 57.6% | 0% | 92% (active) | 72.9% (active) | 22% | 80% (active) | 64.5% | 12% | 78% (active) | 59% | 17% | 96% (active) | 89.7% (active)
O=[N+]([O-])c1ccc(C(Nc2ccccc2)c2ccc3cccnc3c2O)cc1 (stereo not given) | -5% | 83% (active) | 71.9% (active) | -1% | 82% (active) | 80% (active) | -10% | 85% (active) | 76% (active) | -37% | 79% (active) | 81.3% (active) | -11% | 85% (active) | 58.6% | 4% | 85% (active) | 82.2% (active)
COc1ccc(SC2=C(N(C)C(C)=O)C(=O)c3ccccc3C2=O)cc1 | 98% (active) | 99% (active) | 99.5% (active) | 97% (active) | 100% (active) | 99.7% (active) | 97% (active) | 100% (active) | 99.7% (active) | 95% (active) | 99% (active) | 99.7% (active) | 99% (active) | 99% (active) | 99.6% (active) | 98% (active) | 99% (active) | 99.6% (active)
O=C(N/C(=C\c1nc2ccccc2s1)c1ccccc1O)c1ccccc1 | -10% | 68% | 29.8% | 7% | 30% | 12.3% | -16% | 31% | 38.5% | 2% | 41% | 17.2% | -5% | 75% (active) | 32.4% | 19% | 37% | 32%
